HCMV inh = blocks human cytomegalovirus replication; activity change, negative = inhibition, % at 57.5 µM; AID 1259415; 410,000 compounds, 4.5% hits; HFF cells, HCMV-luciferase reporter, 72 h; active compounds read low; in the data active means activity change below about -60%; inconclusive means no clear call, values can overlap the other calls; inactive means above about -39%
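Screen run at 2 compound doses on HFFs infected with reporter HCMV, MOI 1 PFU/cell. Luciferase activity from cell lysates at 72 h post infection gave inhibition relative to buffer-only and Salinomycin wells.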
LASV entry inh = inhibitors of Lassa virus binding or cell entry; 300,000 compounds, 1.2% hits; Lassa virus pseudotype entry inhibition, cell reporter; Potency, µM (highest dose often 37.9 µM), most hits filed as inhibitors; calls by dose curve; tested in HEK293 cells; further: nearly all actives have a fitted effect of over 50% in size
FMDV inh = foot and mouth disease virus antiviral activity. FMDV antiviral cell-based qHTS. Potency, µM (titrated, usually from 57.9 µM), usual class: inhibitors. 410,000 compounds, 1.2% hits. AID 1159524; calls by dose curve; tested in HEK293T cells; further: read-out not given here; nearly all actives have a fitted effect of over 45% in size
SARS PLP yeast = blocks SARS-CoV papain-like protease in a yeast assay; S. cerevisiae expressing SARS-CoV PLpro, growth rescue; Potency, µM (series often up to 32.9 µM), actives largely listed as activators; 330,000 compounds, 0.19% hits; calls by dose curve; further: nearly all actives have a fitted effect of over 55% in size
MARV entry inh = Marburg virus entry inhibition; Potency, µM (top dose mostly 37.8 µM), usual class: inhibitors; 300,000 compounds, 1.8% hits; AID 540276; Marburg virus pseudotyped entry inhibition, cell reporter; calls by dose curve; tested in HEK293 cells
HCV inh = blocks hepatitis C virus | 340,000 compounds, 3.4% hits | Huh7.5.1 HCVcc-Cre infection, luciferase reporter, 44 h | Potency, µM (series often up to 41.8 µM), actives largely listed as inhibitors; active means well fitted inhibition curve with a large enough effect; inconclusive means small, poorly fitted or top-dose-only effect, or another doubt; inactive means no such curve, though single readings can be large or run the other way
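Reporter virus HCVcc-Cre (~0.5 moi) infects cells exposed to compound; seeding density 1,000 cells/well with 4 h settling beforehand. Luminescence, 15 sec read, taken 44 h post-infection following a 15 min RT substrate incubation.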
Each line names hits and unclear results; the compound was inactive in the other large screens; ! = not active in a repeat. Shown are actives, neighbours in structure and some others; about 8% of the full set was active somewhere.

CN(Cc1ccccc1Cl)C(=O)c1cc2ccccc2o1	LASV entry inh inconclusive
O=C(O)c1ccccc1C(=O)NCCc1ccc(Cl)cc1	none
CCCS(=O)(=O)N1CCN(Cc2ccc3c(c2)c2ccccc2n3CC)CC1	LASV entry inh inconclusive, FMDV inh inconclusive, MARV entry inh 10µM, HCV inh inconclusive
COc1ccc2nc(N/C(N)=N/C(=S)Nc3ccccc3)nc(C)c2c1	MARV entry inh inconclusive, HCV inh 11µM
COc1cccc(N=Nc2ccc3cccnc3c2O)c1	HCMV inh -100, HCV inh 2µM (no result: LASV entry inh, MARV entry inh)
O=C(Nc1cc(F)cc(F)c1)c1ccc(NCCCN2CCCCCC2)c([N+](=O)[O-])c1	MARV entry inh inconclusive, HCV inh inconclusive
O=C(Nc1ccc(Cl)c(S(=O)(=O)N2CCOCC2)c1)c1ccc(OCC2CCCO2)cc1 (stereo not given)	LASV entry inh inconclusive, FMDV inh 7.9µM, MARV entry inh 2.2µM, HCV inh inconclusive (no result: HCMV inh)
Cc1ccc(-c2cc(NC(=O)C(C)Oc3ccc(C)c(C)c3)on2)cc1 (stereo not given)	none (no result: SARS PLP yeast, HCV inh)
CCc1ccc(/C=C2\SC(=S)N(CCCC(=O)Nc3ccccc3C(=O)O)C2=O)cc1	HCMV inh active (no result: LASV entry inh, MARV entry inh)
COc1ccc(C)cc1N=Nc1ccc(O)c2ncccc12	HCMV inh -100, SARS PLP yeast inconclusive, HCV inh inconclusive (no result: LASV entry inh, MARV entry inh)
COCCN1C(=O)N[C@@H](c2cccc(C(F)(F)F)c2)C(C(C)=O)=C1C	none (no result: HCMV inh, LASV entry inh, FMDV inh, SARS PLP yeast, HCV inh)
COC(=O)C/C=C\[C@@H](C)[C@@H](/C=N\OC[C@@H](C)[C@H](OCc1ccccc1)C(C)C)NS(=O)(=O)c1ccc(C)cc1	none (no result: HCMV inh, LASV entry inh, FMDV inh, SARS PLP yeast, HCV inh)
Cc1ccc(S(=O)(=O)N2CCC(C(=O)Nc3ccc(C(C)C)cc3)CC2)cc1	HCV inh 11.2µM (no result: LASV entry inh, MARV entry inh)
CC(C)Cn1c(/C=C/c2ccc(F)cc2)nc2ccccc21	LASV entry inh inconclusive, MARV entry inh inconclusive (no result: SARS PLP yeast, HCV inh)
Cc1ccc(-n2[nH]c(C)c(/C=N/Nc3ccc([N+](=O)[O-])cc3[N+](=O)[O-])c2=O)cc1	HCMV inh inconclusive, FMDV inh 7.9µM, MARV entry inh inconclusive, HCV inh inconclusive
Cc1ccc(S(=O)(=O)N[C@@H](CCCCN)C(=O)CCl)cc1	MARV entry inh 13µM!, HCV inh inconclusive (no result: SARS PLP yeast)
CCOC(=O)C1CCN(C(=O)Cn2c(=O)oc3cc(S(=O)(=O)N4CCC(C)CC4)ccc32)CC1	none (no result: SARS PLP yeast, HCV inh)
CCN(CC)c1nc(-c2ccccc2)ncc1S(=O)(=O)c1ccc(C)cc1	HCV inh 7.1µM (no result: LASV entry inh, MARV entry inh)
O=C(Cn1ccc2cc(S(=O)(=O)N3CCCCCC3)ccc21)NCc1cccc(Cl)c1	none (no result: SARS PLP yeast, MARV entry inh, HCV inh)
Cc1cccc(Cn2c(C)c(CNC3CCCCC3)c(C(=O)O)c2C)c1	none (no result: SARS PLP yeast, HCV inh)
COc1cc(OC)c(NC(=O)N2CCSc3ccccc32)cc1Cl	none (no result: SARS PLP yeast, MARV entry inh, HCV inh)
O=C(N/C(=C/c1ccc(F)cc1)C(=O)N1CCOCC1)c1ccccc1	none
Cn1c(=O)c2c(ncn2CCOc2ccc(Br)cc2)n(C)c1=O	HCMV inh inconclusive, FMDV inh inconclusive, HCV inh 10µM
CN(Cc1ccco1)C(=O)Cn1c(=O)oc2cc(S(=O)(=O)NCc3ccccc3)ccc21	none
COc1cc2ccccc2c2c1CCCC2=O	LASV entry inh inconclusive, HCV inh 13µM
CN(C)CCCCl	none (no result: LASV entry inh, FMDV inh, SARS PLP yeast, MARV entry inh, HCV inh)
CCOC(=O)COc1ccccc1/C=C\[N+](=O)[O-]	LASV entry inh 13µM, FMDV inh 14µM, MARV entry inh 16µM, HCV inh inconclusive (no result: HCMV inh)
O=C1c2cccc3c(N4CCCCC4)ccc(c23)C(=O)N1c1ccc(O)cc1	HCMV inh -62, MARV entry inh inconclusive
CCCN(CCC)CCCNC(=O)c1cc2c(=O)n(C)c3ccccc3c2s1	MARV entry inh inconclusive (no result: SARS PLP yeast, HCV inh)
COc1ccc(NC(=O)c2cn(-c3ccccc3)nc2-c2cc3ccccc3o2)cc1	HCMV inh inconclusive, MARV entry inh inconclusive
O=C(CN1CCN(Cc2ccccc2)CC1)NCCc1ccccc1	MARV entry inh inconclusive
COC(=O)c1cc(NC(=O)/C=C/c2ccc3c(c2)OCO3)cc(C(=O)OC)c1	LASV entry inh inconclusive, MARV entry inh inconclusive, HCV inh inconclusive
Cn1nc(C(=O)Nc2ccc3c(c2)OCCO3)c2ccccc2c1=O	HCV inh inconclusive (no result: LASV entry inh, MARV entry inh)
CN(C)/C=N/c1nc(-c2ccc3ccccc3c2)cs1	LASV entry inh 10µM, MARV entry inh inconclusive, HCV inh inconclusive
CC1CN(c2ccc([N+](=O)[O-])c(NCCOc3ccccc3)c2)CCN1 (stereo not given)	MARV entry inh inconclusive, HCV inh 10µM
CC(C)CCn1nnnc1CN1CCN(c2ccc(F)cc2)CC1	HCMV inh -102
C/C(=N/Nc1ccccc1C(=O)O)c1cccs1	LASV entry inh inconclusive
O=C1CN(C(=O)/C=C/c2cccc(Cl)c2)c2ccccc2N1	LASV entry inh inconclusive, MARV entry inh inconclusive, HCV inh 14.1µM
Cc1ccc(S(=O)(=O)c2nc(-c3ccccc3)oc2NCc2cccnc2)cc1	HCV inh 11.2µM
CCOc1ccccc1NC(=O)COc1coc(CN2CCc3ccccc32)cc1=O	MARV entry inh inconclusive, HCV inh 7.9µM
CCN(CC)S(=O)(=O)c1cccc(NC(=O)Nc2cccc(C(F)(F)F)c2)c1	LASV entry inh 16µM, FMDV inh 18µM, MARV entry inh 15µM, HCV inh 2µM (no result: HCMV inh)
CS(=O)(=O)c1cccc(-c2nnc(NC(=O)c3ccc(S(=O)(=O)N4CCCC4)cc3)o2)c1	none
CN(C1CCCCC1)S(=O)(=O)c1ccc(NC(=O)c2ccc(Br)o2)cc1	LASV entry inh 11µM
O=C(CCN1C(=O)S/C(=C\c2ccc(Cl)cc2)C1=O)Nc1ccc(C(=O)O)cc1	none
Cc1cc(N2CCCC2=O)ccc1S(=O)(=O)Nc1c(C)nn(C)c1C	HCMV inh inconclusive, LASV entry inh inconclusive, FMDV inh inconclusive, MARV entry inh inconclusive, HCV inh inconclusive
Cc1cccc(CNC(=O)c2ccc(NC(=O)N3CC(C)Sc4ccccc43)cc2)c1 (stereo not given)	none (no result: SARS PLP yeast, HCV inh)
COc1cccc(NC(=O)c2ccc(NCCCN3CC(C)CC(C)C3)c([N+](=O)[O-])c2)c1 (stereo not given)	HCV inh 7.9µM
COC(=O)c1c(C)nc2c(c(SC)nn2-c2ccccc2)c1N	MARV entry inh inconclusive, HCV inh 11µM
COc1ccc(NC(=O)CSc2nc(-c3ccccc3)[nH]c2-c2ccccc2)cc1OC	LASV entry inh inconclusive, MARV entry inh inconclusive (no result: SARS PLP yeast, HCV inh)
Cc1ccc2oc(=O)c3cc(C(=O)Nc4cccc(C#N)c4)sc3c2c1	none (no result: SARS PLP yeast, HCV inh)
CCc1nccn1CCC(=O)N1CCCC(N2CCN(c3ccccc3C)CC2)C1 (stereo not given)	HCMV inh -87.4, HCV inh inconclusive
COC1=C[C@H](C(=O)NCCOC(C)=O)[C@@]2(C)Cc3ccccc3[C@@H]2CC1=O	none (no result: HCMV inh, LASV entry inh, FMDV inh, SARS PLP yeast, HCV inh)
CCCCN1C(=O)C(O)(c2c[nH]c3ccccc23)c2cc(Br)ccc21 (stereo not given)	MARV entry inh inconclusive (no result: SARS PLP yeast, HCV inh)

Bioassay records deposited in PubChem BioAssay by National Center for Advancing Translational Sciences (NCATS).
